Screen size: about 52,000 compounds; about 1,700 (3.3%) were called active. Cut-off read from the data, not from the text of the source: active = survival mostly below about 52% (no sharp cut-off); inactive = mostly above about 56%. For the sample, actives were picked, then their nearest neighbours and some compounds at random.
Each compound was assayed on Wild type (assay: S. aureus survival, RN4220 and DeltatarO strains – OD600, teichoic acid synthesis inhibitors, primary screen (AID 463173)). Conditions: S. aureus RN4220 wild type/DeltatarO growth, OD600, 18 h, active compounds read low, screened at 18.75 µg/mL (by protocol).

| Compound | survival |
| --- | --- |
| CCCOc1ccc(-c2nc(N3CCCCC3)c3ccccc3n2)cc1 | 0% (active) |
| COc1cc(C)cc2oc(=O)c(CC(=O)NCCc3ccc(Cl)cc3)c(C)c12 | 118% (inactive) |
| CCc1ccccc1N1CC(c2nc3ccccc3n2CCCCOc2ccccc2)CC1=O (configuration not stated) | 19% (active) |
| CCOC(=O)c1c(C)[nH]c(C)c1S(=O)(=O)N(C)CC(=O)Nc1cc(Cl)ccc1OC | 128% (inactive) |
| Cc1cccc(N2CCN(S(=O)(=O)c3cn(C)c(C)n3)CC2)c1C | -3% (active) |
| COc1ccc(OC)c(C2Nc3c(C)cc(C)cc3-c3cc(C)nn32)c1 (configuration not stated) | -14% (active) |
| Cc1cc2n(n1)C(c1cc(C(C)(C)C)c(O)cc1O)Nc1ccccc1-2 (configuration not stated) | 115% (inactive) |
| CCOC(=O)c1cc(S(=O)(=O)Nc2ccc(OC(F)(F)F)cc2)[nH]n1 | 87% (inactive) |
| CCC(C)Nc1sc(S(=O)(=O)CC)nc1S(=O)(=O)c1ccc(C)cc1 (configuration not stated) | 78% (inactive) |
| Oc1ccc(Br)cc1C=Nc1cccc(-c2nc3ccccc3o2)c1 | 111% (inactive) |
| COc1ccc(OC)c(NC(=O)CCCOc2cc(=O)n(C)c3ccccc23)c1 | 64% (inactive) |
| O=C(NCC(c1cccs1)S(=O)(=O)c1cccs1)c1ccccc1 (configuration not stated) | 70% (inactive) |
| CCC(=O)Nc1ccc(CC)cc1-c1nc2ccccc2n(CC(=O)c2ccc(OC)cc2)c1=O | 74% (inactive) |
| Cc1ccc(C(=O)NC2CC3CCCC(C2)N3C(=O)NC2CCCCC2)cc1 (configuration not stated) | 101% (inactive) |
| CN(C)CCCNc1cc(N2CCN(C3CCCCC3)CC2)c2noc3c2c1C(=O)c1ccccc1-3 | 72% (inactive) |
| CCOC(=O)CSc1ccc2nnc(CCNS(=O)(=O)c3ccccc3)n2n1 | 87% (inactive) |
| CC(=O)N1c2ccc(S(=O)(=O)NCC3CCC(C(=O)Nc4cccc(C)c4)CC3)cc2CC1C (configuration not stated) | 91% (inactive) |
| CCn1c(SCC(=O)Nc2ccccc2C(=O)OC)nc2ccsc2c1=O | 83% (inactive) |
| Oc1ccccc1-c1nnc(SCc2ccccc2)o1 | 103% (inactive) |
| COc1ccc(OC)c(CCNC(=O)c2cc3cccc4c3n2CCS4)c1 | 71% (inactive) |
| O=C(COCc1cc(-c2ccco2)on1)Nc1cc(Cl)ccc1O | -2% (active) |
| Cc1ccc2c(c1)c1c3n2CCN(C(=O)CN2CCN(C(=O)c4ccco4)CC2)C3CCC1 (configuration not stated) | 126% (inactive) |
| Cc1cc(C)n2nc(SCC(=O)Nc3cccc(C(F)(F)F)c3)nc2n1 | 56% (inactive) |
| COc1ccc(CNC(=O)C2CCN(S(=O)(=O)c3c(C)noc3/C=C/c3ccccc3F)CC2)cc1 | 94% (inactive) |
| CCOC(=O)C1CCN(C(=O)c2ccc(-n3ccc4ccccc43)s2)CC1 | 71% (inactive) |
| Cc1cc(C)c(S(=O)(=O)NCC(c2ccco2)N2CCN(c3ccccc3)CC2)c(C)c1 (configuration not stated) | 85% (inactive) |
| COc1cc(OC)c(C2Nc3c(C)cccc3-c3cc(C)nn32)cc1OC (configuration not stated) | 142% (inactive) |
